Hits are enriched below; roughly 4% of the tested compounds scored in any of these assays.
esBAF inh – inhibitors of esBAF chromatin remodeling in mouse ES cells. Bmi1-luciferase knock-in reporter, 24 h; 100% = twice the neutral-well signal. reporter increase, % at 12.5 µM. 350,000 tested, 2% active. AID 602393; in the data active means activation above about 40%; inconclusive means no clear call, values can overlap the other calls;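 further: 0% = median of the plate's neutral control wells and 100% = double that signal; a rise in the Bmi1 reporter signal indicates esBAF inhibition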
EWS-Fli inh – blocks EWS/Fli oncoprotein-driven transcription | A673 NR0B1-luciferase reporter, viability-normalised | inhibition, % at 12.6 µM | 350,000 tested, 0.67% active | AID 651661;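 active means mean inhibition of at least 50% after viability correction, with every replicate also passing that limit; inconclusive means mean reaches 50% but only one of two replicates passes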;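 further: firefly luciferase signal divided by Alamar Blue viability fluorescence both relative to DMSO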
MITF act – MITF TRPM1 promoter activation in melanoma cells; SK-MEL-5 TRPM1-promoter luciferase, 24 h; % of positive control, neutral wells = 0; activation, % at 12.5 µM; 300,000 tested, 0.75% active;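 active means mean activation of at least 80% with every replicate also reaching 80%; inconclusive means mean reaches 80% but some replicate falls short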;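 further: 0% = neutral control wells and 100% = parthenolide positive control wells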
TRPM1 prom inh – reduces MITF-dependent TRPM1 promoter luciferase signal; SK-MEL-5 TRPM1 promoter luciferase, 24 h; AID 488899; inhibition, % at 12.5 µM; 330,000 tested, 0.83% active;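 active means mean inhibition across replicates of 60% or more, whatever share of single replicates reaches that level; inconclusive means some that reach 60%, reason not given; inactive means mean inhibition across replicates below 60%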
Wnt bcat act – Wnt/beta-catenin pathway activation; Wnt/beta-catenin reporter cell assay, activator, plate reader; activation, % at 9.35 µM; 300,000 tested, 1.2% active; AID 743398; in the data active means activation above about 30%, passing the limit was not always enough; inconclusive means no clear call, values can overlap the other calls;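 further: 0% = neutral control wells and 100% = positive control wells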
PAX8 inh HTS – PAX8 transcriptional activity inhibition; 360,000 tested, 1.2% active; RMG-I TPO-luciferase reporter, SteadyGlo, 24 h; AID 652154; inhibition, % at 12.6 µM;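 active means mean replicate inhibition at least 60% with every replicate also reaching 60%; inconclusive means only one of the two criteria is met; inactive means mean below 60% and not all replicates reaching 60%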;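 further: luciferase light reporting Pax8 driven TPO promoter activity; plate controls were median of neutral control wells for no effect and mitoxantrone controls for full effect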
* = called active by the depositor; ? = inconclusive; / = no result given; ! = not active in a repeat.

SMILES	esBAF inh	EWS-Fli inh	MITF act	TRPM1 prom inh	Wnt bcat act	PAX8 inh HTS
COc1ccc(C(=O)/C(C#N)=N/Nc2cccc([N+](=O)[O-])c2)cc1	-19	62*	-12	12	-2	31
CCOc1cccc(C=NNC(=O)C(=O)Nc2cccc(C(F)(F)F)c2)c1O	/	14	/	/	-8	70*
O=C(NN=Cc1ccco1)C(=O)Nc1cccc(C(F)(F)F)c1	/	-6	/	/	-2	-5
Cc1cc(NC(=O)COC(=O)c2c(C)nn(-c3ccccc3)c2C)no1	/	/	-12	14	1	-5
CCCc1nnc(NC(=O)c2nc(S(=O)(=O)Cc3cccc(C)c3)ncc2Cl)s1	7	/	-79	78*	-17	-7
CC1=C(C(=O)Nc2ccccn2)C(c2ccc(Cl)cc2Cl)NC(=S)N1 (stereo unspecified)	/	-34	-7	7	/	-1
CCC(=O)Nc1nnc(/C=C/c2ccc(OC)cc2)s1	/	-34	/	-50	34*	-65
C[C@@H]1CN([C@@H](C)CO)C(=O)Cc2cc(NC(=O)C3CC3)ccc2O[C@H]1CN(C)C(=O)Nc1ccc(F)cc1	-1	-4	/	/	/	/
O=C(NCC[C@@H]1CC[C@@H](NC(=O)c2cccnc2)[C@H](CO)O1)Nc1ccc(C(F)(F)F)cc1	54*	-79	/	/	/	-113
O=C(Nc1ccc2nc3n(c(=O)c2c1)CCCCC3)c1cc([N+](=O)[O-])ccc1F	-23	/	-66	67*	-3	90*
N/C(=N\O)c1ccccc1-n1cccc1	/	10	-3	6	0	3
Cc1ccc(S(=O)(=O)Nc2ccc3c(c2)C(=O)N([C@H](C)CO)C[C@@H](C)[C@@H](CN(C)C(=O)CCCN(C)C)OCCCC[C@@H](C)O3)cc1	-2	-3	/	/	/	-1
CSc1ccccc1NC(=O)c1cc(-c2ccc3c(c2)OCO3)on1	48*	-72	66	-67	11	-43
COc1ccc2sc(NCc3ccccc3)nc2c1	99*	-108	111*	-110	33*	-285
Cc1noc(C)c1S(=O)(=O)Nc1ccc2c(c1)C(=O)N([C@H](C)CO)C[C@@H](C)[C@@H](CN(C)C(=O)Nc1ccc(F)cc1)O2	2	-16	/	/	/	0
Cc1ccccc1-c1ccc(C2[C@@H]3CN(C(=O)Cc4ccccc4)C[C@H]2N3)cc1 (stereo partly specified)	/	56*!	/	/	/	33
COc1cc(OC)c(NC(=O)CCCn2c(=O)oc3ccccc32)cc1Cl	/	/	-4	4	/	/
CC(C)(C)c1ccc(C(=O)Nc2sc3c(c2C(=O)O)CCC3)cc1	-61	23	-65	66*	-5	80*
COC(=O)[C@H](Cc1ccccc1)NC(=O)NCc1ccc(C)cc1	-3	-4	/	/	51*	4
COc1ccccc1OCC(=O)/C=C1/N(C)c2ccccc2C1(C)C	/	-1	7	-5	-8	12
C[C@@H]1CN([C@@H](C)CO)C(=O)c2cc(C#Cc3cccnc3)cnc2O[C@@H]1CN(C)C(=O)CN(C)C	-1	-5	/	/	/	-17
Cc1ccc(S(=O)(=O)N(C)C[C@H]2OCCCC[C@H](C)Oc3ccc(NS(=O)(=O)c4ccc(Cl)cc4)cc3C(=O)N([C@@H](C)CO)C[C@H]2C)cc1	3	-6	/	/	/	25
CCC(=O)N1C[C@H](O)COC[C@@H]2O[C@@H](CC(=O)NCC3CCCCC3)CC[C@H]21	-7	-6	/	/	/	-52
CCc1sc(C(=O)Nc2ccc3c(c2)OCO3)cc1C	51*	-140	124*	-120	43*	-184
C[C@@H]1CCCCO[C@H](CN(C)C(=O)Nc2ccc(F)cc2)[C@@H](C)CN([C@@H](C)CO)C(=O)c2cc(NC(=O)NC3CCCCC3)ccc2O1	3	4	/	/	/	66*
SMILES	esBAF inh	EWS-Fli inh	MITF act	TRPM1 prom inh	Wnt bcat act	PAX8 inh HTS
C[C@H](CO)N1C[C@H](C)[C@@H](CN(C)S(=O)(=O)c2ccsc2)OCc2ccccc2-c2c(n(C)c3ccccc23)C1=O	-4	-5	/	/	/	-27
Cc1cc(=O)oc2cc(OCc3nnc(-c4ccccc4Br)o3)ccc12	-3	/	17	-18	/	/
CCC(=O)Nc1ccc(C(=O)Cn2ncc(Cl)c(Cl)c2=O)cc1	2	0	-66	?	-21	78*
Cc1ccccc1-n1c(-c2ccc(=O)[nH]n2)n[nH]c1=S	-2	-1	-4	8	0	21
CCCC#Cc1ccc2c(c1)O[C@H](CN(C)C(C)=O)[C@H](C)CN([C@@H](C)CO)S2(=O)=O	-4	14	/	/	/	/
CN(C)c1ccc(NC(=S)NC23CC4CC(CC(C4)C2)C3)cc1	67*	-101	40	-44	1	-132
C/C(=N\NC(=O)c1ccco1)c1ccc(NC(=O)c2ccccc2)cc1	/	-99	70	-64	3	-170
Cc1ccc(OCCCSc2ncccn2)cc1C	70*	/	?	-71	/	/
CCC(C)(C)c1ccc(Oc2cccc(C(=O)O)c2)cc1	?	-80	42	-35	22	-30
O=[N+]([O-])c1ccc(N/N=C/c2sc(N3CCOCC3)nc2-c2ccccc2)c(S(=O)(=O)Nc2ccccc2Cl)c1	/	/	-62	65*	-6	0
COc1ccc(S(=O)(=O)N(C)C[C@@H]2Oc3ccc(NC(=O)Nc4ccc(C(F)(F)F)cc4)cc3CC(=O)N([C@@H](C)CO)C[C@@H]2C)cc1	1	46	/	/	/	66*
COc1ccccc1-c1cnc2c(c1)C(=O)N([C@@H](C)CO)C[C@@H](C)[C@H](CN(C)Cc1cncnc1)O2	4	-12	/	/	/	/
COC(=O)C[C@@H]1CC[C@@H]2[C@H](COc3ccc(NC(=O)Nc4cccc(C)c4)cc3C(=O)N2C)O1	0	15	/	/	/	9
Cc1ccc(S(=O)(=O)N(C)C[C@H]2Oc3ccc(NS(=O)(=O)c4ccc(Cl)cc4)cc3CC(=O)N([C@H](C)CO)C[C@H]2C)cc1	-3	5	/	/	/	8
C[C@@H]1CN([C@@H](C)CO)C(=O)c2cccc(NC(=O)C3CCCCC3)c2O[C@@H]1CN(C)S(=O)(=O)c1ccc(F)cc1	-2	-1	/	/	/	/
CN(C)c1c([N+](=O)[O-])cc(N2C(=O)C=CC2=O)cc1[N+](=O)[O-]	-5	/	-60	63*	/	/
C[C@H]1CN([C@@H](C)CO)C(=O)c2cc(NC(=O)Nc3ccccc3)ccc2O[C@@H]1CN(C)S(=O)(=O)c1ccc(F)cc1	-1	-2	/	/	/	/
[N-]=[N+]=NCCNC(=O)Nc1ccccc1	/	-3	/	/	/	-2
O=C(Cn1cnc2ccccc21)c1ccccc1	9	6	/	0	0	25
COc1cccc(C(=O)Nc2cccc(-c3ccc(N4CCOCC4)nn3)c2)c1	67*	-90	137*	-143	22	-113
CC(C)CC#Cc1ccc([C@@H]2[C@@H](CO)N3C(=O)CN(C(=O)Nc4cc(F)ccc4F)C[C@@H]23)cc1	/	-3	/	/	/	16
CCOc1ccc2nc(C)cc(Nc3cccc([N+](=O)[O-])c3)c2c1	/	72*	-83	84*	-2	-3
CCn1c2ccccc2c2cc([N+](=O)[O-])ccc21	/	8	-4	8	1	14
N#Cc1ncccc1CCc1cccc(Cl)c1	43*	-27	44	-44	0	-11

Assay outcomes deposited in PubChem by Broad Institute.
